Source: PubChem BioAssay
A selection: hits, their analogues and other compounds. The true share with any hit is near 6.4%.
VP16 counter – Gal4-VP16 reporter inhibition counter-screen. Potency, µM (highest dose often 53.6 µM), actives largely listed as inhibitors. 310,000 compounds, 3.5% hits. Drosophila S2 Gal4-VP16 UAS-luciferase, luminescence, 20 h;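 also: Gal4-VP16 expression switched on by copper sulfate through the metallothionein promoter; nearly all actives have a fitted effect of over 50% in size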
RORg inh – inhibitors of mouse ROR gamma transcriptional activity. 310,000 compounds, 5.4% hits. P51450. AID 2551. Drosophila S2 Gal4-RORgamma UAS-luciferase reporter, 20 h. Potency, µM (doses to about 53.6 µM), usual class: inhibitors; also: nearly all actives have a fitted effect of over 60% in size
Target sequence (P51450 whole entry, looked up, the tested form may be a part): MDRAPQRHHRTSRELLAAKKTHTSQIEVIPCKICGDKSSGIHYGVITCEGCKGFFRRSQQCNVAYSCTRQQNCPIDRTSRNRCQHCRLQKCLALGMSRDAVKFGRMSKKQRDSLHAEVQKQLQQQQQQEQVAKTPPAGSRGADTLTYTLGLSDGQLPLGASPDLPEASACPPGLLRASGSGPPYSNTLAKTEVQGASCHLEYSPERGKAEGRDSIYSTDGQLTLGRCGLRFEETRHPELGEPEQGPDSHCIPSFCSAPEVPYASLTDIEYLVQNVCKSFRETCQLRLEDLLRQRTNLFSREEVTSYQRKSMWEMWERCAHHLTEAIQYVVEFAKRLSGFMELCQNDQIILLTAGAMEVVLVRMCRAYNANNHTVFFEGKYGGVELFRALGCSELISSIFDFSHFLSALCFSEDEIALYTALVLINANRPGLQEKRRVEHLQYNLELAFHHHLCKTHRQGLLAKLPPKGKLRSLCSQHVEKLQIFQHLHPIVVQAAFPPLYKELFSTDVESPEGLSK
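In this cell-based reporter format, copper sulfate (700 uM final) drives Gal4–ROR gamma fusion expression from a metallothionein promoter in Drosophila Schneider cells; compounds preincubated 1 hr, reporter read after 20 hr at ambient temperature.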
Luc counter – Kinase-Glo luciferase inhibition (counter-screen); Q27757; Kinase-Glo luciferase, ATP luminescence, 8 min; Potency, µM (doses to about 38.3 µM), actives largely listed as inhibitors; 200,000 compounds, 0.28% hits; also: nearly all actives have a fitted effect of over 60% in size
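Substrate mix (final 50 mM imidazole pH 7.2, 50 mM KCl, 7 mM MgCl2, 10 uM ATP, 0.01% Tween 20, 0.05% BSA) plus pin-tool compound, then Kinase-Glo detection mix; 8 min ambient, luminescence read.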
Hits are given with their value; n = inactive; u = inconclusive; x = no result shown; [ ] = remark or other dose. Calls follow the shape of the dose curve; as a rule, active = well fitted curve in the direction sought with a large enough effect; inconclusive = small, poorly fitted or top-dose-only effect, or another doubt; inactive = no such curve, though single readings can be large; an effect the other way counts as inactive or inconclusive.

SMILES | VP16 counter | RORg inh | Luc counter
Cc1ccc[n+](CC(=O)Nc2c(Cl)cc(Cl)cc2Cl)c1 | n | 13µM | n
CCCCN1C(=O)Cc2c1nc(N)c1c(N)nc(N(CCC)CCC)c(C#N)c21 | 22.4µM | u | n
COc1ccc(N(CC(=O)NC2CC3CCC2C3)S(=O)(=O)c2ccc(C)c([N+](=O)[O-])c2)cc1 (stereo not drawn) | n | n | x
CC(NC(=S)NC1CCCCC1)C(c1cccs1)N1CCOCC1 (stereo not drawn) | u | 8.9µM | x
NC(=O)CN1CCN(Cc2ccc3c(c2)OCO3)CC1 | n | n[1.91 µM] | x
c1ccc(-c2nc(NCCCn3ccnc3)c3ccccc3n2)cc1 | n | n | n
CCS(=O)(=O)c1nc(S(=O)(=O)c2ccc(C)cc2)c(N2CCC(O)CC2)s1 | n | n | x
CSCC[C@H](NC(=O)CNC(=O)CNC(=O)[C@H](CO)NC(=O)[C@H](CCCNC(=N)N)NC(=O)[C@H](CO)NC(=O)[C@H](CC(C)C)NC(=O)[C@H](CC(C)C)NC(=O)CNC(=O)[C@H](C)NC(=O)[C@H](CC(C)C)NC(=O)[C@H](CCCNC(=N)N)NC(=O)[C@H](Cc1cnc[nH]1)NC(=O)[C@@H](NC(=O)[C@@H](N)C(C)C)[C@@H](C)O)C(=O)N[C@H](C(=O)N[C@@H](CCCCN)C(=O)N[C@@H](CO)C(=O)N[C@@H](CC(N)=O)C(=O)N[C@@H](Cc1ccccc1)C(=O)N[C@H](C(=O)N1CCC[C@H]1C(=O)N[C@H](C(=O)N[C@@H](CC(N)=O)C(=O)N[C@H](C(=O)NCC(=O)N[C@@H](CO)C(=O)N[C@@H](CCCCN)C(=O)N[C@@H](C)C(=O)N[C@@H](Cc1ccccc1)C(N)=O)C(C)C)[C@@H](C)O)C(C)C)C(C)C | n | n | x
CN1C(=O)NC(c2cccc(F)c2)C2=C1CC(C)(C)CC2=O (stereo not drawn) | n | n | x
CN(Cc1ccccc1)C(=O)N1CCOCC1 | n | n | x
CN(Cc1c(C(=O)N/N=C/c2cccs2)nnn1-c1nonc1N)c1ccccc1 | u | 5.62µM | x
O=C(Nc1ccccc1)Nc1sccc1-c1nc2ccccc2s1 | n | 7.94µM | x
COc1ccc(/C=N/NC(=O)CCSc2nc3ccccc3s2)cc1OC | n | n | n
CCCCC(=O)Nc1nnc(C)s1 | n | n | n
Cc1cccc(N2CCN(S(=O)(=O)c3c(C)nc4scc(C)n4c3=O)CC2)c1C | n | n | x
S=c1[nH]nc(C23CC4CC(CC(C4)C2)C3)n1Cc1ccco1 | 11µM | 1.3µM | n
O=C(Nc1nc(-c2cccs2)cs1)c1ccco1 | u | u | n
CS(=O)(=O)N(CC(=O)O)Cc1ccccc1 | x | x | n[7.66 µM]
CC1CCN(CC(=O)NCc2ccco2)CC1 | n | n | n
Cc1nn(CCC(=O)NNC(=S)NCC(C)C)c(C)c1Br | 1.41µM | 0.708µM | n
CCCCC/C=C\C/C=C\CCCCCCCCCC(=O)NC(C)C(=O)O (stereo not drawn) | n | n | n
O=C(COC(=O)CC(c1ccccc1)c1ccccc1)NCc1ccc(Cl)cc1 | 20µM | n | n
Cc1cc(C(=O)N/N=C/c2ccc3c(c2)OCO3)c(C)o1 | n | u | 12.6µM
CCOCCCNC(=O)c1ccc2c(c1)OCO2 | n | n | n
CC(=O)Nc1ccc(S(=O)(=O)Oc2cccc(N3C(=O)C4CC=CCC4C3=O)c2)cc1 (stereo not drawn) | n | n | n
SMILES | VP16 counter | RORg inh | Luc counter
COC(=O)c1ccc(C(NC(=O)OCc2ccccc2)/C(=C/[C@@H](C)C(=O)NCc2nc3ccccc3s2)c2cccnc2)cc1 (stereo partly drawn) | n | n | n
O=C(O)CC1(CC(=O)Nc2cc3ccccc3cn2)CCCCC1 | n | n | x
FC(F)(F)c1ccccc1CNCc1ccc2c(c1)OCO2 | n | n | x
Cc1ccc(/C=C2\CCOC2=O)cc1 | n | n | x
OCCN(CCCn1c(C(F)(F)F)nc2ccccc21)c1nc(CN2CCCCC2)cs1 | n | n | x
Cc1cc(=O)oc2cc(NC(=O)c3ccccc3Cl)ccc12 | n | n | x
CCCCc1ccc(NC(=O)CN(C)CC(=O)Nc2ccccc2Cl)cc1 | n | n | x
Cc1cc(NC(=O)c2ccc(C)s2)n(-c2nc3ccccc3[nH]2)n1 | n | n | n
Cc1ccc(-c2csc(N(CCO)CCCn3c(C(F)(F)F)nc4cc(C(F)(F)F)ccc43)n2)cc1 | u | 10µM | x
Brc1ccc2[nH]c3c(c2c1)CCC3 | n | n | x
c1ccc(-c2noc(-c3ccccc3-c3ccccc3)n2)cc1 | n | n | n
COC(=O)c1c(C)[nH]c(C=O)c1-c1ccccc1 | n | n | x
O=C(NNC(=S)NC(=O)c1ccc(Br)cc1)c1cccc([N+](=O)[O-])c1 | u | 14µM | x
COc1cc2c(cc1OC)C(C1C(=O)CC(C)(C)CC1=O)N(C(=O)CCl)CC2 (stereo not drawn) | n | n | n
CCOC(=O)C(=O)Nc1cc(Cl)ccc1C | n | n | n
NNC(=O)CCSc1ccccc1 | x | x | n[7.66 µM]
O=C(NCc1ccc2[nH]c3c(c2c1)CCCC3)c1ccc(S(=O)(=O)N2CCCC2)cc1 | n | u | n
CC(NC(=O)c1ccc2c(c1)OCCO2)C(=O)O (stereo not drawn) | n | n | n
CCOC(=O)/C=C/CCC/C=C/C(=O)c1ccccc1 | n | n | n
NC(=S)NCc1cccnc1 | n | n | x
C=C[C@@H](C1=CC(=O)C(OC)=C(OC)C1=O)c1ccccc1 | u | u | n
CCc1ccc(/C=C2\SC(=S)N(CCCC(=O)Nc3ccccn3)C2=O)cc1 | 1.4µM | 0.28µM | n
COc1cc2c(cc1NC(=S)Nc1cccc3ccccc13)oc1ccccc12 | 11µM | 10µM | n
Cc1nn(C(C)C(=O)NCc2ccccc2)c(C)c1[N+](=O)[O-] (stereo not drawn) | n | n | n
Cc1cc(C(=O)N/N=C/C(Cl)=C/c2ccccc2)c(C)o1 | 12.6µM | n | x
SMILES | VP16 counter | RORg inh | Luc counter
CCCn1c(CNc2ccc(Br)cc2)nc2ccccc21 | u | u | n
Cc1cccc(/C=N/n2c(-c3ccccn3)n[nH]c2=S)c1 | 17.8µM | u | x
CCOC(=O)c1c(-c2ccccc2)c2cc(OC)ccc2n1CCCN(C)C | n | n | x
CCOc1ccc(NC(=O)c2c(NC(=O)CNCCN3CCOCC3)sc3c2CCC3)cc1 | 0.1µM | 0.56µM | x
Cc1occc1C(=O)NNC(=S)NC(=O)COc1ccc(Cl)cc1Cl | u | 16µM | x
Cc1c(C(=O)N/N=C/c2cccs2)nnn1-c1nonc1N | u | 11.2µM | x
CS(=O)(=O)N1CCC2(CCCN(C(=O)Nc3ccccc3)C2)CC1 | n | n | n
CCCCN(C)C(=O)Cn1c(=O)oc2cc(S(=O)(=O)N3CC(C)CC(C)C3)ccc21 (stereo not drawn) | n | n | x
Cc1cc(C)nc(-n2nc(C)cc2NC(=O)CNC2CCCCC2)n1 | 6.31µM | 2.51µM | n
Cc1[nH]n(-c2ccc(Cl)cc2)c(=O)c1C(=O)c1ccccc1 | n | u | n
O=C(Nc1ccc(OC(F)F)cc1)c1ncc(Cl)c(Cl)c1Cl | n | 5µM | n
CCC1=NN(C(=O)c2ccccc2O)C(O)(c2ccccc2)C1 (stereo not drawn) | 7.94µM | 5.01µM | x
O=C(Nc1ccccc1)c1ccc(COc2ccccc2)cc1 | n | n | n
O=C(CC(C(=O)O)c1ccc(Cl)cc1)c1ccccc1 (stereo not drawn) | n | n | n
CCCP(=O)(CCC)CCP(=O)(c1ccccc1)c1ccccc1 | n | 12.6µM | x
CNC(=S)NNC(=O)CCn1nc(C)c(Br)c1C | 3.98µM | 0.631µM | n
COc1cccc(-c2nccc(N(C)Cc3ccco3)n2)c1 | n | u | x
COc1ccccc1CCNC(=O)C(=O)c1cn(CC(=O)N2CCOCC2)c2ccccc12 | n | n | x
